Results filed as inconclusive are left out. The source made the active and inactive calls. How the source made its calls: active means hit-call score of the fitted dose curve at least 0.9, where 1 is the maximum; inconclusive means response in the unintended direction; inactive means score below 0.9.
Target: sheep Cyclooxygenase-1 (Cox1), PTGS1 (gene 443551) (UniProt P05979)
Experiment: NVS_ENZ_oCOX1: NovaScreen (NVS) Enzymatic Assay for sheep Cyclooxygenase-1 (Cox1) (AID 2283239);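 further: actives reduce cyclooxygenase activity so potencies are for inhibitors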
Method: NVS_ENZ_oCOX1 is a biochemical, single-readout assay that uses extracted gene-proteins from Ovine seminal vesicles in a tissue-based cell-free assay. Measurements were taken 0.66 hour after chemical dosing in a 96-well plate.NVS_ENZ_oCOX1 is one of one assay component(s) measured or calculated from the NVS_ENZ_oCOX1 assay. It is designed to make measurements of enzyme activity, a form of enzyme reporter, as detected with absorbance signals by Colorimetric technology.Data from the assay component NVS_ENZ_oCOX1 was analyzed into 1 assay endpoint. This assay endpoint, NVS_ENZ_oCOX1, was analyzed in the positive analysis fitting direction relative to DMSO as the negative control and baseline of activity. Using a type of enzyme reporter, loss-of-signal activity can be used to understand changes in the enzymatic activity as they relate to the gene PTGS1. Furthermore, this assay endpoint can be referred to as a primary readout, because this assay has produced multiple assay endpoints where this one serves a enzymatic activity function. To generalize the intended target to other relatable targets, this assay endpoint is annotated to the oxidoreductase intended target family, where the subfamily is cyclooxygenase.
Binding assays used specific radioligands (tritiated, iodinated) with non-radioactive competitive displacement ligands in agonist or antagonist protocols (as indicated) and various reference compounds and inhibitors to titrate specific binding to receptors and transporters. Most enzyme assays (CYPs, kinases, phosphatases, proteases, HDACs) used recombinant protein and specific substrates (fluorescence mostly, some colorimetric and radioactive) and inhibitors, followed by a biochemical separation of substrate and product. All assays for the biochemical HTS were initially run in duplicate at a single concentration (10 uM for CYP450 assays and 25 uM for all others). […] Each assay was run with positive and negative controls, and concurrent controls on every plate. The follow-up (secondary) screen tested active chemical-pairs in concentration series, as well as a few additional assays not tested in the primary screen, some selected negative inactives, and several cases re-run in the concentration series for confirmatory purposes.

Chain of sheep Cyclooxygenase-1 (Cox1), PTGS1 (gene 443551) (P05979 whole entry, looked up): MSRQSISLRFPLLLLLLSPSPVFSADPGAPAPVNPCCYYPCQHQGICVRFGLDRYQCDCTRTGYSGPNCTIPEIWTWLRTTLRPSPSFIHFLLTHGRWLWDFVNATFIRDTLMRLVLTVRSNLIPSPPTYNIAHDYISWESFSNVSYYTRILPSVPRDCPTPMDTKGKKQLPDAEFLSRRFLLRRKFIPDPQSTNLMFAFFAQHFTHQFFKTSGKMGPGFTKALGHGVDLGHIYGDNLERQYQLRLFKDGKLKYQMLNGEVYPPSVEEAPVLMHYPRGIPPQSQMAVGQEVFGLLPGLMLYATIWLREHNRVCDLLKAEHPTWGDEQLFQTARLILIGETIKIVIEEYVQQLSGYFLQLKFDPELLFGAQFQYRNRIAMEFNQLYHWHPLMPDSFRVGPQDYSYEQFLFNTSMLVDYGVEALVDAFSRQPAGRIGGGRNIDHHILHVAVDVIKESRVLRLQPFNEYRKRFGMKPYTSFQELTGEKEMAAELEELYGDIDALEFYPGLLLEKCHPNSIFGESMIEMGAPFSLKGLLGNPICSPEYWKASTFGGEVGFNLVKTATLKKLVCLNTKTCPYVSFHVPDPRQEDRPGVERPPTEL

Row | Structure (SMILES) | outcome | AC50
1 | Clc1ccccc1Cl | inactive | 
2 | C1=Cc2cccc3cccc1c23 |  | 15.7 µM (active)
3 | c1ccc(NNc2ccccc2)cc1 |  | 2.46 µM (active)
4 | Cc1cccc(N)c1N | inactive | 
5 | ClCCOCCCl | inactive | 
6 | CN(C)c1ccc(C(=O)c2ccc(N(C)C)cc2)cc1 |  | 25.2 µM (active)
7 | CN(C)[C@@H]1C(=O)C(C(N)=O)=C(O)[C@@]2(O)C(=O)C3=C(O)c4c(O)cccc4[C@@](C)(O)[C@H]3C[C@@H]12 | inactive | 
8 | Nc1ccc(N=Nc2ccccc2)cc1 |  | 4.49 µM (active)
9 | c1ccc2c(c1)-c1cccc3cccc-2c13 | inactive | 
10 | [Cl-].[Cl-].[Hg+2] |  | 2.97 µM (active)
11 | Nc1ccc(Cl)cc1N |  | 4.69 µM (active)
12 | Cc1ccc(N)c(N)c1 |  | 42 µM (active)
13 | Cc1cc(N=Nc2ccccc2C)ccc1N |  | 11.8 µM (active)

From PubChem BioAssay (EPA / NIEHS)
